# Laboratory results taken from the supplement of paper PMC8728848.
# This is one part of a sample in which the strongest signals are shown more often than they occur.
# Tests used:
# Test in all cases: glycan array binding signal (z-score within array); higher = stronger binding
# Settings in all cases: glycan notation: IUPAC condensed, linker removed
# Fuc(a1-2)Gal = target: Fuc(a1-2)Gal
# Outline: (§1)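 Glycan array data came from 3228 arrays in the Consortium for Functional Glycomics database, and only arrays with an available protein sequence were kept. Glycan names were put into IUPAC-condensed notation, and columns mapping to the same glycan were averaged. The binding signal is a within-array Z-score, averaged across arrays of one protein sequence run at different concentrations or buffers and across linkers. A negative Z-score can be read as non-binding.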
# [1] = target: Fuc(a1-2)Gal(b1-3)GalNAc(b1-3)Gal(a1-4)Gal(b1-4)Glc
# Outline: as §1
# Fuc(a1-2)Gal(b1-4)Glc6S = target: Fuc(a1-2)Gal(b1-4)Glc6S
# Outline: as §1
# [2] = target: Fuc(a1-2)Gal(b1-4)GlcNAc(b1-3)Gal(b1-4)GlcNAc
# Outline: as §1
# [3] = target: Fuc(a1-2)Gal(b1-4)GlcNAc6S
# Outline: as §1
# [4] = target: Fuc(a1-2)[GalNAc(a1-3)]Gal(b1-3)GlcNAc(b1-2)Man(a1-3)[Fuc(a1-2)[GalNAc(a1-3)]Gal(b1-3)GlcNAc(b1-2)Man(a1-6)]Man(b1-4)GlcNAc(b1-4)GlcNAc
# Outline: as §1
# [5] = target: Fuc(a1-2)[GalNAc(a1-3)]Gal(b1-4)GlcNAc(b1-3)Gal(b1-4)GlcNAc(b1-3)Gal(b1-4)GlcNAc
# Outline: as §1
# Fuc(a1-3)GlcNAc = target: Fuc(a1-3)GlcNAc
# Outline: as §1
# Gal(a1-3)Gal(b1-4)Glc = target: Gal(a1-3)Gal(b1-4)Glc
# Outline: as §1
# Gal(a1-3)Gal(b1-4)GlcNAc = target: Gal(a1-3)Gal(b1-4)GlcNAc
# Outline: as §1
# Gal(a1-3)GalNAc = target: Gal(a1-3)GalNAc
# Outline: as §1
# [6] = target: Gal(b1-3)GalNAc(a1-3)[Fuc(a1-2)]Gal(b1-4)GlcNAc
# Outline: as §1
# Gal(b1-3)GlcNAc = target: Gal(b1-3)GlcNAc
# Outline: as §1
# [7] = target: Gal(b1-3)[Fuc(a1-4)]GlcNAc
# Outline: as §1
# [8] = target: Gal(b1-3)[Fuc(a1-4)]GlcNAc(b1-3)Gal(b1-4)GlcNAc
# Outline: as §1
# [9] = target: Gal(b1-4)GalNAc(b1-3)[Fuc(a1-2)]Gal(b1-4)GlcNAc
# Outline: as §1
# Gal(b1-4)Glc6S = target: Gal(b1-4)Glc6S
# Outline: as §1
# [10] = target: Gal(b1-4)GlcNAc(b1-2)Man(a1-3)[Gal(b1-4)GlcNAc(b1-2)Man(a1-6)]Man(b1-4)GlcNAc(b1-4)[Fuc(a1-6)]GlcNAc
# Outline: as §1
# [11] = target: Gal(b1-4)GlcNAc(b1-2)Man(a1-6)[GlcNAc(b1-2)Man(a1-3)]Man(b1-4)GlcNAc(b1-4)GlcNAc
# Outline: as §1
# [12] = target: Gal(b1-4)GlcNAc(b1-3)[Gal(b1-4)GlcNAc(b1-6)]GalNAc
# Outline: as §1
# [13] = target: Gal3S(b1-4)[Fuc(a1-3)]Glc6S
# Outline: as §1
# [14] = target: GalNAc(a1-3)GalNAc(a1-3)Gal(a1-4)Gal(b1-4)GlcNAc
# Outline: as §1
# [15] = target: GalNAc(b1-3)Gal(a1-4)Gal(b1-4)GlcNAc(b1-3)Gal(b1-4)Glc
# Outline: as §1
# [16] = target: GlcNAc(a1-4)Gal(b1-4)GalNAc
# Outline: as §1
# [17] = target: GlcNAc(a1-4)Gal(b1-4)GlcNAc(b1-3)Gal(b1-4)[Fuc(a1-3)]GlcNAc(b1-3)Gal(b1-4)[Fuc(a1-3)]GlcNAc
# Outline: as §1
# [18] = target: GlcNAc(b1-2)Man(a1-3)[GlcNAc(b1-2)Man(a1-6)]Man(b1-4)GlcNAc(b1-4)[Fuc(a1-6)]GlcNAc
# Outline: as §1
# GlcNAc3Prop(b1-4)GlcNAc = target: GlcNAc3Prop(b1-4)GlcNAc
# Outline: as §1
# [19] = target: Man(a1-2)Man(a1-6)[Man(a1-3)]Man(a1-6)[Man(a1-2)Man(a1-2)Man(a1-3)]Man
# Outline: as §1
# [20] = target: Neu5Ac(a2-3)Gal(b1-3)GlcNAc(b1-3)GalNAc
# Outline: as §1
# [21] = target: Neu5Ac(a2-3)Gal(b1-4)[Fuc(a1-3)]GlcNAc(b1-3)GalNAc
# Outline: as §1
# [22] = target: Neu5Ac(a2-6)Gal(b1-4)GlcNAc(b1-2)Man(a1-6)[Gal(b1-4)GlcNAc(b1-2)Man(a1-3)]Man(b1-4)GlcNAc(b1-4)GlcNAc
# Outline: as §1
# [23] = target: Neu5Ac(a2-6)Gal(b1-4)GlcNAc(b1-3)Gal(b1-4)[Fuc(a1-3)]GlcNAc(b1-3)Gal(b1-4)[Fuc(a1-3)]GlcNAc
# Outline: as §1
# [24] = target: Neu5Gc(a2-6)Gal(b1-4)GlcNAc
# Outline: as §1
binder,measurement,setting,value
"SRS2 (Toxoplasma gondii), O15695 (protein) MATRASLARQKTGAACLAVLTASPSVVAAKPWKRWVGVSVILASAFAVGVSAGPPYRYEPEKFTCRPKKGILSQWVSLLYQVQHNITFACEEATPVPTTLISEEHGLMVCAENMTPEECEANPAPLSAFLPGATKEWVTGDSVLTGLKISVPESQYPANAKSFRVGCRHNTKTGNTCMLTIHVEPRDPAVERQEARCSYTENSTLPKIFVTKDSNTMTLACGPHGAPMPESYTENYCSTPDTCDEKPFTSVIPGYLSKWFFGDPKSPLGARVRIPPEQIPSSPQINYFGCTGPTEGEGPKYNCTVPVPLGGGDPSEGSRPGGGSGGGKRGGGQGGGGSLAGFDFRQGSARHSLPSRMALSASALLAMTALAY",glycan array binding signal (z-score),Fuc(a1-2)Gal,0.535
same,glycan array binding signal (z-score),[1],0.231
same,glycan array binding signal (z-score),Fuc(a1-2)Gal(b1-4)Glc6S,0.222
same,glycan array binding signal (z-score),[2],0.699
same,glycan array binding signal (z-score),[3],0.345
same,glycan array binding signal (z-score),[4],-0.13
same,glycan array binding signal (z-score),[5],0.391
same,glycan array binding signal (z-score),Fuc(a1-3)GlcNAc,0.522
same,glycan array binding signal (z-score),Gal(a1-3)Gal(b1-4)Glc,-0.428
same,glycan array binding signal (z-score),Gal(a1-3)Gal(b1-4)GlcNAc,0.159
same,glycan array binding signal (z-score),Gal(a1-3)GalNAc,0.369
same,glycan array binding signal (z-score),[6],-0.437
same,glycan array binding signal (z-score),Gal(b1-3)GlcNAc,-0.506
same,glycan array binding signal (z-score),[7],-0.246
same,glycan array binding signal (z-score),[8],-0.495
same,glycan array binding signal (z-score),[9],-0.802
same,glycan array binding signal (z-score),Gal(b1-4)Glc6S,-0.35
same,glycan array binding signal (z-score),[10],1.54
same,glycan array binding signal (z-score),[11],1.51
same,glycan array binding signal (z-score),[12],6.82
same,glycan array binding signal (z-score),[13],2.13
same,glycan array binding signal (z-score),[14],0.55
same,glycan array binding signal (z-score),[15],-0.134
same,glycan array binding signal (z-score),[16],-0.448
same,glycan array binding signal (z-score),[17],2.07
same,glycan array binding signal (z-score),[18],14.3
same,glycan array binding signal (z-score),GlcNAc3Prop(b1-4)GlcNAc,0.829
same,glycan array binding signal (z-score),[19],0.304
same,glycan array binding signal (z-score),[20],1.3
same,glycan array binding signal (z-score),[21],1.72
same,glycan array binding signal (z-score),[22],-0.203
same,glycan array binding signal (z-score),[23],0.576
same,glycan array binding signal (z-score),[24],-0.03
